# From ChEMBL document CHEMBL1961873, “Compounds: GSK PKIS; Assays: Nanosyn kinase panel” (2012)
# Assays:
# [1] = biological target: Tyrosine-protein kinase receptor UFO (Homo sapiens) (UniProt P30530); conditions: at 1 µM
# [2] = biological target: Tyrosine-protein kinase Blk (Homo sapiens) (UniProt P51451); conditions: at 0.1 µM
# [3] = biological target: Tyrosine-protein kinase Blk (Homo sapiens) (UniProt P51451); conditions: at 1 µM
# [4] = biological target: T1, Cytoplasmic tyrosine-protein kinase BMX (Homo sapiens) (UniProt P51813); conditions: at 0.1 µM
# T1 sequence (whole entry): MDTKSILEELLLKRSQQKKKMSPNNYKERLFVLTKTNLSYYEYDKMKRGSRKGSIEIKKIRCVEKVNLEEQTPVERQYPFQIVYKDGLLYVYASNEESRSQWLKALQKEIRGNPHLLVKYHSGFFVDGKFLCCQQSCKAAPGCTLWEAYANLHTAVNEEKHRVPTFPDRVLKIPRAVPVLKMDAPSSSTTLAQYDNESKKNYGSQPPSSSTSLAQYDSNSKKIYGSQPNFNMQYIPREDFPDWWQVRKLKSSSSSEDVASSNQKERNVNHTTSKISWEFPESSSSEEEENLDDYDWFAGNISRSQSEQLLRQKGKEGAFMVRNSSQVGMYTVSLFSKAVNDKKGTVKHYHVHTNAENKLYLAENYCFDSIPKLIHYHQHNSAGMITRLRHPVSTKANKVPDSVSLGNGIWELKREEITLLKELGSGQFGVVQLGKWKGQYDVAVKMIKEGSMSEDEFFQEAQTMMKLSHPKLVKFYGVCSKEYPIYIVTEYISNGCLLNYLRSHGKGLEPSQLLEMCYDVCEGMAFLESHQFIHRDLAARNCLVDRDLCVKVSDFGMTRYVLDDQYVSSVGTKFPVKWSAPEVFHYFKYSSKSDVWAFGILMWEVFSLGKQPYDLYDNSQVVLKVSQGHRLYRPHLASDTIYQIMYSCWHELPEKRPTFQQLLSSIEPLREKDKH
# [5] = biological target: T1, Cytoplasmic tyrosine-protein kinase BMX (Homo sapiens); conditions: at 1 µM
# [6] = biological target: Protein-tyrosine kinase 6 (Homo sapiens) (UniProt Q13882); conditions: at 0.1 µM
# [7] = biological target: Protein-tyrosine kinase 6 (Homo sapiens) (UniProt Q13882); conditions: at 1 µM
# [8] = biological target: Tyrosine-protein kinase BTK (Homo sapiens) (UniProt Q06187); conditions: at 0.1 µM
# [9] = biological target: Tyrosine-protein kinase BTK (Homo sapiens) (UniProt Q06187); conditions: at 1 µM
# [10] = biological target: Tyrosine-protein kinase CSK (Homo sapiens) (UniProt P41240); conditions: at 0.1 µM
# [11] = biological target: Tyrosine-protein kinase CSK (Homo sapiens) (UniProt P41240); conditions: at 1 µM
# [12] = biological target: T2, Discoidin domain-containing receptor 2 (Homo sapiens) (UniProt Q16832); conditions: at 0.1 µM
# T2 sequence (whole entry): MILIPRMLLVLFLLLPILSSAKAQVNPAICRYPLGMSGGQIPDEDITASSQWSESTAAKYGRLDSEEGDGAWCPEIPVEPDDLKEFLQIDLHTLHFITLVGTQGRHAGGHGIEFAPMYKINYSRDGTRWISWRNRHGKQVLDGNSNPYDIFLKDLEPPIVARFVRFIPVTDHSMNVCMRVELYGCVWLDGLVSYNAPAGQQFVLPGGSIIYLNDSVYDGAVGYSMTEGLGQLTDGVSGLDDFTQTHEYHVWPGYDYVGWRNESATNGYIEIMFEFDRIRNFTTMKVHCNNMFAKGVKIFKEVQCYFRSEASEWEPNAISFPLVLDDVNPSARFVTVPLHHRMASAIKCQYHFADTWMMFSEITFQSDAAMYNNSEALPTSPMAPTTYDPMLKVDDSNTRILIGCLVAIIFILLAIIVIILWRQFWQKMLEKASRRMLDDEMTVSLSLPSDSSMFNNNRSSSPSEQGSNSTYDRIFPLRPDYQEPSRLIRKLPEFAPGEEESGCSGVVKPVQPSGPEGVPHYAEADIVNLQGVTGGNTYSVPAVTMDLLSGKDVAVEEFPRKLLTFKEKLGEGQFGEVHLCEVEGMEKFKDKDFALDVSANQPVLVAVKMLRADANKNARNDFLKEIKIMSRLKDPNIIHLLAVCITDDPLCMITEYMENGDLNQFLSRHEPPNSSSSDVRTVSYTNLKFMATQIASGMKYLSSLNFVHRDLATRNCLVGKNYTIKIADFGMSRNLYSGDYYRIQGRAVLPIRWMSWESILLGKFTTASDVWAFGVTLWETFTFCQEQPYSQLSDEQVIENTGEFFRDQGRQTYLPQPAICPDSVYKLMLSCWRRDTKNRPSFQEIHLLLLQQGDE
# [13] = biological target: T2, Discoidin domain-containing receptor 2 (Homo sapiens); conditions: at 1 µM
# [14] = biological target: Epidermal growth factor receptor (Homo sapiens) (UniProt P00533); conditions: at 0.1 µM
# [15] = test system: Epidermal growth factor receptor (Homo sapiens), P00533 [L858R]; conditions: at 0.1 µM
# [16] = test system: Epidermal growth factor receptor (Homo sapiens), P00533 [L858R]; conditions: at 1 µM
# [17] = test system: Epidermal growth factor receptor (Homo sapiens), P00533 [L861Q]; conditions: at 0.1 µM
# [18] = test system: Epidermal growth factor receptor (Homo sapiens), P00533 [L861Q]; conditions: at 1 µM
# [19] = test system: Epidermal growth factor receptor (Homo sapiens), P00533 [T790M]; conditions: at 0.1 µM
# [20] = biological target: Epidermal growth factor receptor (Homo sapiens) (UniProt P00533); conditions: at 1 µM
# Chain of Epidermal growth factor receptor (Homo sapiens), P00533 [T790M] (P00533 whole entry T790M): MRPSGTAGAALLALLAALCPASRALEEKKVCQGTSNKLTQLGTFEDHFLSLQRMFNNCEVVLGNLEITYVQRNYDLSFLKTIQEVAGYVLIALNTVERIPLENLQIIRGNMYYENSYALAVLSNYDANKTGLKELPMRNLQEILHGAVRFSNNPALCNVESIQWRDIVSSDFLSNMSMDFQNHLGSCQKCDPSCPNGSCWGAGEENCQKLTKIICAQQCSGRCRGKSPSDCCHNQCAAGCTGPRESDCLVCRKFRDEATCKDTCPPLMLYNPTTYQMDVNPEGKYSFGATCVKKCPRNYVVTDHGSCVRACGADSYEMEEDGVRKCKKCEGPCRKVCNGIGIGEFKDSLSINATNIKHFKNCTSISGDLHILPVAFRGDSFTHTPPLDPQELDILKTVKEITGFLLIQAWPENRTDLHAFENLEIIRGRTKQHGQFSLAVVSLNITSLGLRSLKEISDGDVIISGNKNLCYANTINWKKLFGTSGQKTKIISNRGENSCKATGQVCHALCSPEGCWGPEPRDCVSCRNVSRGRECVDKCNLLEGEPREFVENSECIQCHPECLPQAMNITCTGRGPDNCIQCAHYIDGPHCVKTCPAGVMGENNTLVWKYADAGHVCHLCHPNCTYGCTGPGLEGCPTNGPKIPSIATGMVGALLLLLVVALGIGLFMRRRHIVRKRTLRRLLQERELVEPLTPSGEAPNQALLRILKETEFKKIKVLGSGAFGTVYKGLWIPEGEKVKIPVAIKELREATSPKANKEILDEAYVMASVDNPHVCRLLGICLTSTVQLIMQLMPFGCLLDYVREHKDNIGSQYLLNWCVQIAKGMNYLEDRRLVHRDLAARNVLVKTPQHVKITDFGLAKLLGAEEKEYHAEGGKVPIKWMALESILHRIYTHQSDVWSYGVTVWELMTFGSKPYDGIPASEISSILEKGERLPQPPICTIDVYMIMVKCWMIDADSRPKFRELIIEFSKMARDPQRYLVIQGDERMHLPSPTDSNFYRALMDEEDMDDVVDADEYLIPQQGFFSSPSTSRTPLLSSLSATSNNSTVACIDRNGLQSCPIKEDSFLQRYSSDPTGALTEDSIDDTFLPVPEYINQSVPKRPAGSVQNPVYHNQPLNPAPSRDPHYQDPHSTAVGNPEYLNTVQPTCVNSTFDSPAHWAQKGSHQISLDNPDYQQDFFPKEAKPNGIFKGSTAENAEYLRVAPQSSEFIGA
# Chain of Tyrosine-protein kinase BTK (Homo sapiens) (Q06187 whole entry): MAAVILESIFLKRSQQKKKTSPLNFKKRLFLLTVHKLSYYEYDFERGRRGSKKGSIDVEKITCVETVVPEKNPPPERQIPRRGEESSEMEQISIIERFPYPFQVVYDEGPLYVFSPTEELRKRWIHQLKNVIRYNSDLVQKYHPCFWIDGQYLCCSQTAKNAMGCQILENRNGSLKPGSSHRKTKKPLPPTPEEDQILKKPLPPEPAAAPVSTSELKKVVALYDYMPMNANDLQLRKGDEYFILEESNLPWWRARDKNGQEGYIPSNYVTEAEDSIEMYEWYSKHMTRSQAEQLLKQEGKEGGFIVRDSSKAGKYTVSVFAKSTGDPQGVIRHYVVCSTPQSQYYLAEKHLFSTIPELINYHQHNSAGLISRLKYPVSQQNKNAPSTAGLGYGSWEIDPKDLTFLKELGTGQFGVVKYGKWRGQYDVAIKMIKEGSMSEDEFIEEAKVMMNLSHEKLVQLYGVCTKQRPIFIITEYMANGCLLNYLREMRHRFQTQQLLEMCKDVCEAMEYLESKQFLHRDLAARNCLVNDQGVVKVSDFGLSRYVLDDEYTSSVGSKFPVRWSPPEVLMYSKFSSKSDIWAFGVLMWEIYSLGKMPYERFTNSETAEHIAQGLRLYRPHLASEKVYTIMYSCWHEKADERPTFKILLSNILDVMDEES
# Chain of Epidermal growth factor receptor (Homo sapiens), P00533 [L861Q] (P00533 whole entry L861Q): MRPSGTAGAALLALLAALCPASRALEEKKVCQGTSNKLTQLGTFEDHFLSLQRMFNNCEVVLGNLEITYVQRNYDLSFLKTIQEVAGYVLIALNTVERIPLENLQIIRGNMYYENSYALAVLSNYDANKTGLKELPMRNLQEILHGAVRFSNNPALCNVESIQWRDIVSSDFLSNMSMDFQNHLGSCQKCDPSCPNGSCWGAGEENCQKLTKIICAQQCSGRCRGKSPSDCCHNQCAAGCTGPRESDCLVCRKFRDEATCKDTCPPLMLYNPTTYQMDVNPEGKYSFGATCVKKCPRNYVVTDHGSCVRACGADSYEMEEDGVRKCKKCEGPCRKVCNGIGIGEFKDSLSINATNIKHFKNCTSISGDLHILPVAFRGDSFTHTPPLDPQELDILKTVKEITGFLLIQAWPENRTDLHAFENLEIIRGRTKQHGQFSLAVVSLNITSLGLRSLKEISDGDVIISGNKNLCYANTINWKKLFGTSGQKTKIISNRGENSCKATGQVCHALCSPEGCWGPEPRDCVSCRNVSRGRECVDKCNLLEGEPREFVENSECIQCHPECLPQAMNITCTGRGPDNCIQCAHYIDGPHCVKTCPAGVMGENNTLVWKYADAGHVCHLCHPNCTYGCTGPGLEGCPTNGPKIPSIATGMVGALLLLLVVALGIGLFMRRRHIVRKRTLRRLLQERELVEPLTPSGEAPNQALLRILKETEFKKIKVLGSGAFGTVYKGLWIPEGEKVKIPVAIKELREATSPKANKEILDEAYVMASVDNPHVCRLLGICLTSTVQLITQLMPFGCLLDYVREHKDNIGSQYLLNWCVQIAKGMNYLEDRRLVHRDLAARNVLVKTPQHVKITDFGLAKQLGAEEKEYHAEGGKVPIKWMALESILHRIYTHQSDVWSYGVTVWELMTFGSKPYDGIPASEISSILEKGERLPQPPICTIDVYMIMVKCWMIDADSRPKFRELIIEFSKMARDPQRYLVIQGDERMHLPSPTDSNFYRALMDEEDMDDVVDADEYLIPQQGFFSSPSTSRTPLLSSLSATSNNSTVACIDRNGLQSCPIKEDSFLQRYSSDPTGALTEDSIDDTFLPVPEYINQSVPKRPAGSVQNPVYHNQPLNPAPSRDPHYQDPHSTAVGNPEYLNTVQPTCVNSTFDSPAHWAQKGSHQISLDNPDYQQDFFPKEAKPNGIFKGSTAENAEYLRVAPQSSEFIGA
# Chain of Tyrosine-protein kinase Blk (Homo sapiens) (P51451 2-505 limits assumed): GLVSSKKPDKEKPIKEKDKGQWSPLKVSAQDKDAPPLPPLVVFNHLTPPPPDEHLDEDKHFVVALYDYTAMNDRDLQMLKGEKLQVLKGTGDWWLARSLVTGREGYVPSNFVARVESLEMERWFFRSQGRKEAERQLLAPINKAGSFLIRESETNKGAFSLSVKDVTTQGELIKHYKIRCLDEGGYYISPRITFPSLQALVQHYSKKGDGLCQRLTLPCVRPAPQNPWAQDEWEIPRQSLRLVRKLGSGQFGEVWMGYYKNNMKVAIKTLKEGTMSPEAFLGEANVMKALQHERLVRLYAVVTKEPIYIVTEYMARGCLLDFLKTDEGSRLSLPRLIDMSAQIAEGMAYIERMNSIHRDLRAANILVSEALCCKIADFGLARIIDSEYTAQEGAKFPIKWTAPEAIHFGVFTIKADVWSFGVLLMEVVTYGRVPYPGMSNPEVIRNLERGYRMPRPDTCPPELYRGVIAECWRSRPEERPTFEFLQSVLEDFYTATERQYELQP
# Chain of Epidermal growth factor receptor (Homo sapiens), P00533 [L858R] (P00533 whole entry L858R): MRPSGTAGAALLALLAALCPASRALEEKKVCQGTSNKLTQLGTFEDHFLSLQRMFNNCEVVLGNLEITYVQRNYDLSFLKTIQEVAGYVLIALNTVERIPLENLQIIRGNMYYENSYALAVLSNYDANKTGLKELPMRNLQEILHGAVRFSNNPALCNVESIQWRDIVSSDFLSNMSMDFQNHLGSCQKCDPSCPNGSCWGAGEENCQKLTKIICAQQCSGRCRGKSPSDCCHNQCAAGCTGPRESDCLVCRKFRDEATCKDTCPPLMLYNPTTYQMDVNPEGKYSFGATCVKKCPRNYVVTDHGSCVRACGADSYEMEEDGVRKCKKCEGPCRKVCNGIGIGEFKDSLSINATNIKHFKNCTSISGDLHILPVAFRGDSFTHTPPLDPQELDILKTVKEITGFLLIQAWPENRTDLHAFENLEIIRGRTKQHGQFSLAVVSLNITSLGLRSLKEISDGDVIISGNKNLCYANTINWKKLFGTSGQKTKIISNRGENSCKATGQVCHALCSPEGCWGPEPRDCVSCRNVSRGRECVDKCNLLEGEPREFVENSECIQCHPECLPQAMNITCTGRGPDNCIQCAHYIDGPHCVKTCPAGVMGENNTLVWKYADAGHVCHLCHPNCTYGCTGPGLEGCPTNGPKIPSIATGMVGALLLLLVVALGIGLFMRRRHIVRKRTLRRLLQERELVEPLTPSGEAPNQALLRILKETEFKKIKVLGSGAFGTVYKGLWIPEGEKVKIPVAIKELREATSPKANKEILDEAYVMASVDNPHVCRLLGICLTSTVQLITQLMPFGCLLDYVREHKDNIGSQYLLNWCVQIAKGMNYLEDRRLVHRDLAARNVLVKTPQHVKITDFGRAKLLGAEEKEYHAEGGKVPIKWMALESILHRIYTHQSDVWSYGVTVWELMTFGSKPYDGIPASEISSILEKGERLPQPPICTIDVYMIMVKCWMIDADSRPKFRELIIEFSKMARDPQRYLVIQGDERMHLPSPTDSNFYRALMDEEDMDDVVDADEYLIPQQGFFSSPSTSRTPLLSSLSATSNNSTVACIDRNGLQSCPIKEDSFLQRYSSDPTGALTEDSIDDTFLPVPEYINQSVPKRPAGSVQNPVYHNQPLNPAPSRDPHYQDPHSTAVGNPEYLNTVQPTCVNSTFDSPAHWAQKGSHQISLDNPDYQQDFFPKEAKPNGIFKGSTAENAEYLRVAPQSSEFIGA
Compound,inhibition [1],inhibition [2],inhibition [3],inhibition [4],inhibition [5],inhibition [6],inhibition [7],inhibition [8],inhibition [9],inhibition [10],inhibition [11],inhibition [12],inhibition [13],inhibition [14],inhibition [15],inhibition [16],inhibition [17],inhibition [18],inhibition [19],inhibition [20]
COc1cc(N2CCN(C(C)C)CC2)ccc1Nc1nc(Nc2ccc(F)cc2C(N)=O)c2cc[nH]c2n1,42.4%,1.9%,3.73%,1.88%,5.02%,4.84%,31.2%,-0.63%,-0.07%,1.42%,0.44%,0.99%,0.35%,5.2%,1.78%,39.2%,3.8%,23.1%,26.4%,
CCc1nn2ncccc2c1-c1ccnc(NC2CC2)n1,-2.77%,1.77%,3.32%,3.6%,5.18%,-0.52%,1.65%,0.24%,0.76%,0.85%,1.97%,1.02%,1.6%,2.78%,1.84%,0.95%,1.81%,2.47%,1.44%,4.33%
CC(C)(CO)CNC(=O)c1ccc2c(c1)/C(=N/Nc1ccc(S(N)(=O)=O)cc1)C(=O)N2,6.57%,-0.9%,10.8%,-1.83%,0.67%,-2.27%,-0.34%,0.27%,-2.23%,0.77%,-0.3%,-1.82%,3.39%,5.33%,-3.09%,-0.53%,-0.63%,-0.88%,-1.56%,5.03%
COc1cccc(-n2ncc3c(N/N=C/c4ccc(F)cc4)ncnc32)c1,-3.79%,4.91%,18.2%,-0.31%,13%,4.36%,5.54%,1.48%,1.13%,3.3%,11.4%,1.69%,4.36%,0.53%,11.6%,34.9%,5.16%,12%,1.96%,7.92%
COc1ccc2c(-c3ccnc(Nc4cccc(OC(F)(F)F)c4)n3)cnn2n1,-4.65%,3.16%,4.41%,0.75%,8.05%,7.26%,7.21%,1.66%,2.02%,8.18%,12.2%,1.53%,3.16%,1.3%,4.17%,5.43%,2.8%,4.76%,2.35%,2.97%
N#Cc1c(NC(=O)CN2CCOCC2)sc2c1CCCC2,-0.41%,3.64%,3.64%,-0.4%,3.55%,0.26%,6.1%,0.98%,3.11%,6.19%,3.68%,2.2%,2.97%,0.55%,3.01%,4.14%,3.34%,3.29%,3.11%,-0.79%
Fc1cccc(COc2ccc(Nc3ncnc4sc(-c5ccco5)cc34)cc2Cl)c1,-6.25%,4%,3.74%,2.98%,2.36%,3.39%,3.91%,-1.13%,1.35%,-0.1%,2.56%,3.86%,4.41%,71.9%,15.2%,54.8%,30.2%,51%,1.83%,81.9%
COc1cc(Nc2nccc(Nc3ccc4c(C)n[nH]c4c3)n2)cc(OC)c1OC,1.16%,12.7%,69.3%,17.5%,64.8%,11.1%,55.4%,7.82%,34.9%,21%,67.9%,9.87%,43.1%,8%,3.36%,29.9%,2.9%,15.6%,1.4%,22.2%
COC(=O)Nc1nc2ccc(Oc3ccc(NC(=O)Nc4cccc(Cl)c4)cc3)cc2[nH]1,6.96%,0.1%,1.79%,1.98%,1.28%,0.55%,-0.38%,0.06%,-0.37%,1.23%,5.95%,84.2%,85.2%,3.42%,-0.65%,2.43%,-0.21%,-0.8%,-1.18%,7.64%
CC1=C(C(=O)Nc2cc(Cl)c3[nH]ncc3c2)C(c2ccc(C(F)(F)F)cc2)CC(=O)N1 (centres undefined),-2.18%,4.37%,33.2%,0.59%,4.11%,5.88%,10.3%,-0.51%,0.33%,4.43%,2.47%,1.75%,1.35%,-1.31%,2.16%,7.45%,2.03%,2.45%,1.57%,5.03%
Clc1ccc(-c2nn3ncccc3c2-c2ccnc(Nc3ccccc3)n2)cc1,-0.77%,3.97%,15%,-0.61%,13.9%,7.5%,40.2%,0.8%,2.63%,0.47%,5.89%,3%,76.7%,13.2%,43.5%,87.6%,12%,58.5%,1.98%,61.7%
O=C(O[C@H]1CN[C@H](C#Cc2cc3ncnc(Nc4ccc(Cc5ccccc5)cc4)c3s2)C1)N1CCOCC1,-7.04%,5.97%,48.5%,1.38%,4.65%,-0.08%,18.2%,-0.44%,1.44%,-1.2%,2.39%,-1.8%,-1.26%,27.8%,1.68%,11.4%,15.1%,26.9%,1.18%,69.9%
Nc1nc(-c2ccc(F)cc2)c(-c2ccc3ncccc3n2)s1,-3.07%,4.2%,12.1%,-2.65%,6.23%,7.59%,20.6%,0.27%,0.99%,5.94%,5.38%,0.01%,-5.99%,2.98%,13.1%,60.5%,6.11%,22.4%,1.84%,21.7%
CS(=O)(=O)CCNCc1coc(-c2ccc3ncnc(Nc4ccc(OCc5ccccc5)cc4)c3c2)c1,0.06%,2.9%,11.5%,4.64%,6.49%,-1.1%,10.9%,-0.04%,2.66%,0.42%,5.24%,1.75%,1.8%,80.3%,30.6%,82.5%,39.1%,76%,2.61%,92.2%
CCNC(=O)O[C@H]1CN[C@H](C#Cc2cc3ncnc(Nc4ccc(OCc5cccc(F)c5)c(Cl)c4)c3s2)C1,-3.57%,2.3%,2.43%,-0.06%,2.73%,3.17%,5.56%,1.15%,1.29%,5.58%,7.41%,2.66%,1.39%,86.6%,32.5%,81%,37.6%,67%,2.9%,98%
CCN1CCC(CC(=O)Nc2n[nH]c3nnc(-c4cccc(F)c4F)cc23)CC1,0.83%,3.37%,3.76%,1.54%,1.09%,2.53%,1.16%,0.54%,1.15%,-1.69%,4.47%,1.59%,1.68%,-0.65%,-0.92%,3.4%,0.65%,-0.91%,-0.06%,2.31%
COC(=O)c1sc(-n2cnc3cc(OC)c(OC)cc32)cc1OCc1ccccc1C(F)(F)F,-2.03%,3.54%,22.4%,3.04%,6.66%,2.66%,4.35%,-0.65%,1.6%,1.76%,0.42%,2.46%,2.44%,-0.33%,1.6%,6.95%,3.31%,0.15%,1.36%,2.22%
